In PubChem BioAssay (Tox21):
Records with an inconclusive call do not appear. Activity calls are given as the source filed them. Unless noted, calls come from the whole dose curve; as a rule, active = well fitted curve in the direction sought with a large enough effect in the repeat runs; inconclusive = weak or mixed curves; inactive = no such curve, though single readings can be large; an effect the other way counts as inactive or inconclusive.

How the values were obtained:
[1] = qHTS assay to identify small molecule agonists of the vitamin D receptor (VDR) signaling pathway - cell viability counter screen (AID 743224); note: nearly all actives have a fitted effect of over 50% in size; note: potency is the fitted concentration of half-maximal effect
In short: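 Cytotoxicity counter screen: VDR-bla cells, 16 h compound exposure at 37C, 5% CO2; CellTiter-Glo luminescence, 30 min RT, same wells as bla read.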

[2] = qHTS assay to identify small molecule antagonists of the vitamin D receptor (VDR) signaling pathway - cell viability counter screen (AID 743225); note: nearly all actives have a fitted effect of over 50% in size; note: potency is the fitted concentration of half-maximal effect
In short: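 Read-out: CellTiter-Glo luminescence measured 30 min after reagent addition at room temperature. Cells were VDR-bla HEK 293T exposed 16 h at 37C, 5% CO2, to compound with 3 nM final calcitriol agonist.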

[3] = qHTS assay to identify small molecule agonists of the NFkB signaling pathway - cell viability counter screen (AID 1159515; calls by dose curve; note: nearly all actives have a fitted effect of over 55% in size; note: potency is the fitted concentration of half-maximal effect)
In short: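 ME-180 NFkB-bla cells, 2,000/well; overnight attach; compound 5 hr, 37 C/5% CO2; LiveBLAzer substrate 1.5 hr RT; then CellTiter-Glo in same wells, 30 min RT, luminescence read.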

[4] = qHTS assay to identify small molecule agonists of the endoplasmic reticulum stress response signaling pathway - cell viability counter screen (AID 1159517; calls by dose curve; note: nearly all actives have a fitted effect of over 50% in size; note: potency is the fitted concentration of half-maximal effect)
In short: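 After overnight attachment, ESRE-bla HeLa cells were treated with Tox21 library compounds for 5 hr. CellTiter-Glo luminescence, read 30 min post-addition at room temperature, reported viability.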

[5] = qHTS assay to identify small molecule antagonists of the retinoid-related orphan receptor gamma (ROR-gamma) signaling pathway - cell viability counter screen (AID 1159520); note: nearly all actives have a fitted effect of over 50% in size; note: potency is the fitted concentration of half-maximal effect
In short: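 Cytotoxicity was read from cellular ATP (CellTiter-Glo luminescence) after 16 hr at 37 C with 1 uM doxycycline induction. The inducer was added 2 hr after compound transfer to Tet-on ROR gamma CHO cells.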

[6] = biological target: Nuclear receptor ROR-gamma (Homo sapiens) (UniProt P51449); assay: qHTS assay to identify small molecule antagonists of the retinoid-related orphan receptor gamma (ROR-gamma) signaling pathway (AID 1159521; note: nearly all actives have a fitted effect of over 50% in size; note: potency is the fitted concentration of half-maximal effect)
In short: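 CHO Tet-on RORγ, RORE-luc reporter. Cpd 2 h pre-incubation, then dox hyclate 1 uM final, 16 h, 37 C/5% CO2. ONE-Glo luminescence; decrease = antagonist.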

[7] = qHTS assay to identify small molecule agonists of the AP-1 signaling pathway - cell viability counter screen (AID 1159525; calls by dose curve; note: nearly all actives have a fitted effect of over 55% in size; note: potency is the fitted concentration of half-maximal effect)
In short: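 Intracellular ATP by Cell Titer Glo luminescence (30 min, RT) in the same ME-180 AP-1-bla wells after the 5 h compound exposure at 37 °C. Normalised to tetra n-octyl ammonium bromide and DMSO controls.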

[8] = qHTS assay to identify small molecule agonists of the RXR signaling pathway - cell viability counter screen (AID 1159529); note: nearly all actives have a fitted effect of over 50% in size; note: potency is the fitted concentration of half-maximal effect
In short: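 HEK 293T RXRa-bla cells, 2% CS-FBS; 5 h settle; cpd 16 h 37 C, 5% CO2; CellTiter-Glo 30 min RT, luminescence. Tetraoctyl ammonium bromide as positive control.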

[9] = qHTS assay to identify small molecule antagonists of the retinoid acid receptor (RAR) signaling pathway - cell viability counter screen (AID 1159551); note: nearly all actives have a fitted effect of over 35% in size; note: potency is the fitted concentration of half-maximal effect
In short: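 C3RL4 RARE-luciferase line; cpds + retinol 1 uM final, 6 h, 37 C/5% CO2; CellTiter-Glo ATP luminescence, 30 min RT.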

[10] = qHTS assay to identify small molecule antagonists of the retinoic acid receptor (RAR) signaling pathway (AID 1159552; note: nearly all actives have a fitted effect of over 50% in size; note: potency is the fitted concentration of half-maximal effect)
In short: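 Cells of the C3RL4 line were seeded, incubated overnight, then dosed with compounds in DMSO followed immediately by retinol (1 uM final). Six hours later luciferase detection reagent went in; signal was measured after 30 min at RT.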

[11] = qHTS assay to identify small molecule agonists of the retinoic acid receptor (RAR) signaling pathway (AID 1159553)
In short: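 RARE-luc C3RL4 cells; overnight attachment 37 C/5% CO2; compound (DMSO) 6 hr; luciferase reagent, 30 min RT; luminescence read-out.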

[12] = biological target: Retinoic acid receptor RXR-alpha (Homo sapiens) (UniProt P19793); assay: qHTS assay to identify small molecule agonists of the RXR signaling pathway (AID 1159527; calls by dose curve; note: nearly all actives have a fitted effect of over 35% in size; note: potency is the fitted concentration of half-maximal effect)
Sequence of Retinoic acid receptor RXR-alpha (Homo sapiens) (P19793 whole entry, looked up): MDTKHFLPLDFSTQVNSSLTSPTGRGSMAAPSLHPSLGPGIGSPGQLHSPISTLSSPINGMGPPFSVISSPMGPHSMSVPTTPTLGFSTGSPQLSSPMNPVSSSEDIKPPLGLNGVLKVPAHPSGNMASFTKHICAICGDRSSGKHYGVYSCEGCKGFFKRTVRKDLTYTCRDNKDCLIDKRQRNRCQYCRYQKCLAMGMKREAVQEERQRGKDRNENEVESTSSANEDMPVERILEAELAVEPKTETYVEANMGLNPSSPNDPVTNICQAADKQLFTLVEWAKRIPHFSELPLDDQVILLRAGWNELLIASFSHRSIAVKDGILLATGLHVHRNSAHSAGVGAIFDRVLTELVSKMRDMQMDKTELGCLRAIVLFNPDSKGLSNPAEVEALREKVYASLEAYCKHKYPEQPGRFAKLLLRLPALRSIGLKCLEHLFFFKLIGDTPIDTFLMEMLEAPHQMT
In short: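 Read-out: beta-lactamase FRET ratio (405 nm excitation, 460 and 530 nm emission) after 2 hr substrate loading at room temperature. Cells were RXR-alpha-UAS-bla HEK 293T treated with compounds for 16 hr in 2% charcoal-stripped FBS medium.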

[13] = qHTS assay to identify small molecule agonists of the AP-1 signaling pathway (AID 1159526; calls by dose curve)

Measured: Potency

Cc1cc(=O)oc2cc(N(C)C)ccc12
inactive: [1] | [2] | [3] | [4] | [5] | [6] | [7] | [8] | [9] | [10] | [11]

CCCCCCCC[P+](CCCCCCCC)(CCCCCCCC)CCCCCCCC
active: [1] 3.45 µM | [2] 13.7 µM | [3] 5.46 µM | [4] 13.7 µM | [5] 6.82 µM | [6] 1.71 µM | [7] 12.2 µM | [8] 3.87 µM | [9] 54.2 µM

CCCN(CCC)c1c([N+](=O)[O-])cc(C(F)(F)F)c(N)c1[N+](=O)[O-]
active: [1] 13.8 µM | [2] 21.8 µM | [3] 24.5 µM | [4] 43.5 µM | [5] 30.5 µM | [6] 21.6 µM | [7] 13.8 µM | [8] 13.8 µM | [9] 60.9 µM | [10] 30.5 µM

CCN(C(=O)c1cc(C)cc(OC[C@H](C)Nc2ccncc2)c1)C(C)C
inactive: [1] | [2] | [3] | [4] | [5] | [6] | [7] | [8] | [9] | [10] | [11]

O=C(O)c1cc(O)c2c(c1)C(=O)c1cccc(O)c1C2=O
inactive: [1] | [2] | [3] | [4] | [5] | [6] | [7] | [8] | [9]

CCCCCCCCCCCCCCCC[N+](C)(C)CCN(Cc1ccc(OC)cc1)c1ncccn1
active: [2] 19 µM | [3] 23.9 µM | [4] 21.3 µM | [5] 29.8 µM | [6] 33.5 µM | [7] 21.3 µM | [8] 5.35 µM | [9] 29.8 µM

COc1ccc(C(=O)/C(Br)=C\C(=O)O)cc1
inactive: [1] | [3] | [4] | [6] | [7] | [8] | [9] | [10]
active: [5] 48.6 µM

CCCCN1CCCC[C@H]1C(=O)Nc1c(C)cccc1C
inactive: [2] | [3] | [4] | [5] | [6] | [7] | [12] | [9] | [10] | [11]

Cc1cc(O)c2ccccc2c1O
active: [1] 7.5 µM | [2] 13.4 µM | [3] 13.4 µM | [4] 16.9 µM | [5] 7.5 µM | [6] 11.9 µM | [7] 10.7 µM | [8] 15.1 µM | [9] 13.3 µM | [10] 16.8 µM

N=C1C=CC(=C(c2ccc(N)cc2)c2ccc(N)cc2)C=C1
inactive: [3] | [4] | [7] | [8]
active: [5] 13.7 µM | [6] 15.4 µM | [9] 19.3 µM

Cc1[nH]nc2c1N=C(c1ccccc1Cl)c1cc([N+](=O)[O-])ccc1N2
active: [2] 21.9 µM | [4] 43.6 µM | [5] 54.5 µM | [6] 21.7 µM | [7] 30.9 µM | [8] 34.7 µM | [9] 43.3 µM
inactive: [3]

Cc1nc(-c2ccc3c(c2)CCN(CCC2CCC(NC(=O)/C=C/c4ccc(F)cc4)CC2)CC3)no1 (stereo not drawn)
inactive: [2] | [3] | [4] | [7] | [8] | [9]
active: [5] 15.4 µM | [6] 1.94 µM

CC(C)CCCCCCCCCCCCCCC(=O)O
inactive: [1] | [2] | [3] | [4] | [8] | [9]
active: [5] 68.6 µM | [6] 54.5 µM | [7] 24.5 µM | [12] 11 µM

CCCCCCC[N+](CC)(CC)CCCCc1ccc(Cl)cc1
inactive: [2] | [3] | [4] | [5] | [6] | [7] | [13] | [11]

COC(=O)C1=C(C)NC(C)=C(C(=O)OCCc2ccc(N3CCN(C(c4ccccc4)c4ccccc4)CC3)cc2)C1c1cccc([N+](=O)[O-])c1 (stereo not drawn)
inactive: [2] | [3] | [4] | [5] | [6] | [7] | [8] | [9]

CCc1cc(Cc2cc(CC)cc(C(C)(C)C)c2O)c(O)c(C(C)(C)C)c1
active: [1] 6.17 µM | [2] 4.36 µM | [3] 15.5 µM | [4] 21.9 µM | [5] 27.3 µM | [6] 19.3 µM | [7] 11 µM | [8] 13.8 µM | [9] 68.6 µM | [10] 27.3 µM

NNc1nc(-c2ccc([N+](=O)[O-])cc2)cs1
active: [5] 30.6 µM | [6] 10.9 µM
inactive: [3] | [4] | [7] | [8]

Cc1cc(O)c(C(C)(C)C)cc1Sc1cc(C(C)(C)C)c(O)cc1C
active: [2] 7.75 µM | [3] 17.3 µM | [4] 21.8 µM | [5] 8.62 µM | [6] 2.73 µM | [7] 12.3 µM | [8] 12.3 µM | [9] 61 µM
inactive: [10]

CCCCCCCCCCCC[N+](C)(C)CCCCCCCCCCCC
active: [1] 19.5 µM | [2] 24.5 µM | [3] 21.9 µM | [4] 43.6 µM | [5] 27.3 µM | [6] 19.3 µM | [7] 30.9 µM | [8] 15.5 µM | [9] 43.3 µM

COc1cc(/C=C/C(=O)O[C@H]2CC[C@]34C[C@]35CC[C@]3(C)[C@@H]([C@H](C)CCC=C(C)C)CC[C@@]3(C)[C@@H]5CC[C@H]4C2(C)C)ccc1O
inactive: [1] | [2] | [3] | [4] | [5] | [6] | [7] | [12] | [9] | [10] | [11]

COc1cc(-c2ccc(N=C=O)c(OC)c2)ccc1N=C=O
inactive: [1] | [2] | [3] | [4] | [5] | [6] | [7] | [12] | [8] | [10]

O=C(NO)C1(NS(=O)(=O)c2ccc(Oc3ccc(F)cc3)cc2)CCOCC1
inactive: [1] | [2] | [3] | [4] | [5] | [6] | [7] | [8] | [9] | [10]

Clc1ccc(C(Cn2ccnc2)OCc2ccc(Sc3ccccc3)cc2)c(Cl)c1 (stereo not drawn)
inactive: [3] | [4] | [5] | [6] | [7] | [12] | [8] | [9] | [10] | [11]

CCCCCCCCCCCCCCCS(=O)(=O)Oc1ccccc1
inactive: [2] | [3] | [4] | [5] | [6] | [7] | [12] | [9] | [10]

Cc1cccc(CN2CCN(C(c3ccccc3)c3ccc(Cl)cc3)CC2)c1 (stereo not drawn)
inactive: [3] | [4] | [5] | [6] | [7] | [13] | [9]

CCCC/C=C/CCCCO
inactive: [1] | [2] | [3] | [4] | [5] | [6] | [7] | [8] | [9]

Clc1ccc2cc3ccccc3cc2c1
inactive: [1] | [2] | [3] | [4] | [5] | [6] | [7] | [8]
active: [12] 54.9 µM

O=C1C=CC(=O)N1c1ccc(Cc2ccc(N3C(=O)C=CC3=O)cc2)cc1
active: [1] 17.4 µM | [2] 21.9 µM | [3] 24.5 µM | [4] 34.7 µM | [5] 15.4 µM | [6] 8.63 µM | [7] 24.5 µM | [8] 17.4 µM | [9] 61.1 µM | [10] 13.7 µM

CN(C)c1ccc(C2(c3ccc(N(C)C)cc3)OC(=O)c3cc(N(C)C)ccc32)cc1
inactive: [1] | [2] | [3] | [4] | [5] | [6] | [7] | [8] | [9] | [11]

CCOC(=O)O[C@H](C)OC(=O)c1ccc2c(c1)cc(C(=O)NC1CCN(C(C)C)CC1)n2Cc1cc(-c2ccc(Cl)s2)on1
active: [3] 45.8 µM | [4] 45.8 µM | [5] 11.4 µM | [6] 4.54 µM | [7] 16.2 µM | [8] 6.46 µM | [10] 12.8 µM

CCCCC(CC)CN=C(N)NC(N)=NCCCCCCN=C(N)NC(N)=NCC(CC)CCCC (stereo not drawn)
active: [1] 23.7 µM | [2] 7.56 µM | [3] 19 µM | [4] 16.9 µM | [5] 26.6 µM | [6] 26.6 µM | [7] 10.7 µM | [8] 8.49 µM | [9] 29.8 µM | [10] 11.9 µM

CCCCCCCC[N+](CCCCCCCC)(CCCCCCCC)CCCCCCCC
active: [1] 8.69 µM | [2] 7.75 µM | [3] 24.5 µM | [4] 43.6 µM | [5] 8.62 µM | [6] 6.1 µM | [7] 15.5 µM | [8] 13.8 µM | [9] 27.3 µM

Cc1ccc2oc(CN(Cc3ccccc3)C(=O)Nc3c(F)cc(F)cc3F)c(-c3ccc(Cl)cc3)c2c1
active: [6] 14.9 µM
inactive: [1] | [2] | [3] | [4] | [5] | [7] | [12] | [8] | [9] | [10]

O=C(OCC(COC(=O)c1ccccc1)(COC(=O)c1ccccc1)COC(=O)c1ccccc1)c1ccccc1
inactive: [1] | [3] | [4] | [5] | [6] | [7] | [12] | [8] | [9] | [10] | [11]
